Compound activity as filed in PubChem.
SDO1 yeast rescue = compounds rescuing growth of sdo1-depleted yeast, bone marrow failure model; 0.21% of 140,000 active; S. cerevisiae sdo1-depleted JHY4D growth rescue, OD600 30 h; active compounds read high; pdr5 snq2 efflux-pump mutant strain; z-score at 10 µM;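 active = z-score above 3 at both the 24 hr and the 30 hr optical density reads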;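 also: z-score against mean and SD of all compound wells on the same plate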
Plk1 PBD FP = blocks phosphopeptide binding to human Plk1 polo box domain; Plk1 PBD phosphopeptide binding, fluorescence polarization; inhibition, %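 (tested at about 20 µM)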; 0.13% of 97,000 active; AID 693; in the data active = inhibition above about 34%, passing the limit was not always enough
Cav3 T inh = human Cav3.2 channel inhibition, primary screen | 4% of 100,000 active | B-score at 10 µM | Cav3.2-expressing cells, Fluo-4 calcium fluorescence FDSS; active compounds read low;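 active = single-dose well whose peak fluorescence ratio is a statistical outlier from its plate by either plate-standardised score or position-corrected B-score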
Target sequence (O95180 whole entry, looked up): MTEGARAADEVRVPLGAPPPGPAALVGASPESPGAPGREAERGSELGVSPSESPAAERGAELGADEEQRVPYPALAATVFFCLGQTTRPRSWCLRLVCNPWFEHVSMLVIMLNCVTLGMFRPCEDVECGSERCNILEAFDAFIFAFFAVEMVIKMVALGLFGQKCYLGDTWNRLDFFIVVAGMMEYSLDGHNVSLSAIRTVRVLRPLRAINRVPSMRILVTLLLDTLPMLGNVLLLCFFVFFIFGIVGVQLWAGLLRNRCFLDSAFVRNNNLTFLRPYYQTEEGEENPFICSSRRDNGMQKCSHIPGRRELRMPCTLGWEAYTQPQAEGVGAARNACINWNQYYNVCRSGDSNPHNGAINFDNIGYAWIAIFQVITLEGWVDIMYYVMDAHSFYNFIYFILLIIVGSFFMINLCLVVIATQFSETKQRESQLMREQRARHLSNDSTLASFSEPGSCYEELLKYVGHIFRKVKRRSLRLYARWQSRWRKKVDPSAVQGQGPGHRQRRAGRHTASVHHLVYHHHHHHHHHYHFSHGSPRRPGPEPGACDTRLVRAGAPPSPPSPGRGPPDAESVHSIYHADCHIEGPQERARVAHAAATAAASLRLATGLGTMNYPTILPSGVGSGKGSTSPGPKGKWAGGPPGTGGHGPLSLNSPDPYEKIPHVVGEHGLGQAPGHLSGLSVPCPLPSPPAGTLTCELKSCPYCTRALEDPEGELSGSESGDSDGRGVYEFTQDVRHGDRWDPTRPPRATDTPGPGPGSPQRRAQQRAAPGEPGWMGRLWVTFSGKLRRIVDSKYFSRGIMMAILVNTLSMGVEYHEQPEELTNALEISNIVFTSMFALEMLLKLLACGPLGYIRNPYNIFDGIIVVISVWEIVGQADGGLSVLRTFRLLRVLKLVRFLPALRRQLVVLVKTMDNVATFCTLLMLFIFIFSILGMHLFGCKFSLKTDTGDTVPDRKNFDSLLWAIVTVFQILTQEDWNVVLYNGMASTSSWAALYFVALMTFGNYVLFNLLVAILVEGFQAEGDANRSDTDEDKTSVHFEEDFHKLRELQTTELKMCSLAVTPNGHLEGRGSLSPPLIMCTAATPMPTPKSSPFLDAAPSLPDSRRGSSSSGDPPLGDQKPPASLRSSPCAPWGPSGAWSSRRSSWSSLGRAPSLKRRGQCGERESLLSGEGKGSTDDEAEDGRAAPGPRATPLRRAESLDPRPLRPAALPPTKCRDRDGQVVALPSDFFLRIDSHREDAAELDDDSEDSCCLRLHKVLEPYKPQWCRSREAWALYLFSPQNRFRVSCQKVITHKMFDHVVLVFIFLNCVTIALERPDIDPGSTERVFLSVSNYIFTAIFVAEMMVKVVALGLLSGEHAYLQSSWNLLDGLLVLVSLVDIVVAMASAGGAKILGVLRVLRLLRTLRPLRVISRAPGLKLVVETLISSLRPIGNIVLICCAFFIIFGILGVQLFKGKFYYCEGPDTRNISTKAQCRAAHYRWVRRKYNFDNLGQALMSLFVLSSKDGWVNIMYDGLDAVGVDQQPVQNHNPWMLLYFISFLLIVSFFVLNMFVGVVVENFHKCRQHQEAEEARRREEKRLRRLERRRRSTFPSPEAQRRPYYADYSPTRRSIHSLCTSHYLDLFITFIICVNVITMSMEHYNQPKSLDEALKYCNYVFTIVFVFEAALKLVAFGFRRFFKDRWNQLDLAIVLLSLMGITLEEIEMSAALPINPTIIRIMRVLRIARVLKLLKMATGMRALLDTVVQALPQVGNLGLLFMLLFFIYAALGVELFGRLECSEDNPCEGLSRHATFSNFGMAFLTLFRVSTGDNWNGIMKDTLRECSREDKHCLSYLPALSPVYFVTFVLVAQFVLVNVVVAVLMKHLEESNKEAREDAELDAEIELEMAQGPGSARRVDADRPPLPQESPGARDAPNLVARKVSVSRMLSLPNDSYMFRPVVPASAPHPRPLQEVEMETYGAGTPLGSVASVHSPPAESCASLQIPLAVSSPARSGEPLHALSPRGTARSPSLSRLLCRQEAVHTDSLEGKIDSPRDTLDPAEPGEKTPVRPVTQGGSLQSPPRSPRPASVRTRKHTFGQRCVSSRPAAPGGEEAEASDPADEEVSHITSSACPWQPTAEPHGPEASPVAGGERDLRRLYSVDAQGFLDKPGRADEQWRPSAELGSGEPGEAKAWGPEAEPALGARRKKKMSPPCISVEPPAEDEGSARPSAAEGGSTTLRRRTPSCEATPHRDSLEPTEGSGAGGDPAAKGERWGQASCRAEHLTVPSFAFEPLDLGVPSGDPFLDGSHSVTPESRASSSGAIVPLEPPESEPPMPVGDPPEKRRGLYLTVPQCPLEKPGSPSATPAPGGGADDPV
PLK1 inh = PLK1 (human) kinase inhibition. P53350. recombinant PLK1 kinase, TR-FRET peptide phosphorylation. inhibition, % at 10 µM. 0.53% of 97,000 active. AID 619;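 active = inhibition of 50% or more in the single-concentration screen; inactive = inhibition below 50%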;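 also: 0% = DMSO max control and 100% = H-89 dihydrochloride min control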
PTK2B oligo ant = antagonists of human Pyk2 oligomerization | Q14289 | Q293 cells, Pyk2 FERM NanoBiT luminescence; active compounds read low | z-score (the deposit names both 25 µM and 10 µM) | 0.83% of 99,000 active;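 active = Z-score of -3 or lower, scaled per plate to the spread of control and sample wells; inactive = z-score above -3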;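 also: negative z-score means lost luminescence so less FERM oligomerization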
DAT uptake mod = modulates human dopamine transporter uptake under cocaine. Q01959. LLC-PK1 hDAT cells, [14C]-dopamine uptake with cocaine IC80; actives deviate in either direction. B-score at 10 µM. 1.3% of 110,000 active. AID 449768;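 active = Z score or B-score, a plate-position-corrected score, falls beyond the plate's 99.7% confidence bounds, in either direction; inactive = both scores lie inside the 99.7% bounds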;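 also: scored against the spread of the other compound wells on the same plate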
Numbers without * were called inactive; . = no result given. Hits are enriched below; roughly 4.7% of the tested compounds scored in any of these assays.

SMILES | SDO1 yeast rescue | Plk1 PBD FP | Cav3 T inh | PLK1 inh | PTK2B oligo ant | DAT uptake mod
COc1cccc(N2CCN(C3CC(=O)N(c4ccc(Cl)c(Cl)c4)C3=O)CC2)c1 (stereo not given) | -1.7 | -23 | -6.4* | -12 | 1.4 | -0.35
N#Cc1c(NC(=O)CN2CCOCC2)oc(-c2ccccc2)c1-c1ccccc1 | -1.9 | -4 | -3.1 | -11 | -0.21 | -0.2
O=C(NCC1(c2ccccc2)CCCC1)C1(c2ccccc2)CCCC1 | -0.92 | 19 | -6.6* | -15 | -0.31 | 1.3
Cc1ccc(OCc2nnc(SCC(=O)c3ccccc3)n2-c2ccccc2)cc1 | -1.8 | 1 | -4.4* | -15 | -1.3 | 0.82
Cc1ccc(CNc2nc(N)c([N+](=O)[O-])c(Nc3ccc(F)cc3)n2)cc1 | -0.69 | -2 | -0.11 | -5 | 1.3 | -11*
COc1ccc(S(=O)(=O)NCCc2nnc3ccc(SCC(=O)Nc4nc(C)cs4)nn23)cc1 | 0.89 | . | . | . | . | .
CC(C)Oc1ccc(/C=N/NC(=O)C(CSCc2ccccc2)NC(=O)c2ccc([N+](=O)[O-])cc2)cc1 (stereo not given) | -1.6 | 1 | -7.4* | -14 | 0.64 | -6*
Cc1snc(S(=O)(=O)/C(C#N)=N/Nc2cccc(C(F)(F)F)c2)c1C#N | 1.6 | -5 | -6.2* | -10 | 0.48 | -0.71
CCOc1ccc2[nH]c(=O)c(CN(Cc3ccc(F)cc3)C(=O)c3ccco3)cc2c1 | -0.79 | -2 | -4.3* | -19 | 1.5 | 0.46
COc1ccc(/C=N/NC(=O)CCSc2nc3ccccc3s2)cc1 | -0.79 | . | . | . | . | .
CCOc1ccc(C2=NNC(c3cccs3)=Nc3ccc(OC)cc32)cc1 | -2 | -8 | -4.9* | -6 | -0.73 | 0.67
O=C(Nc1ccn(Cc2ccccc2F)n1)c1ccc(COc2cccc(Br)c2)cc1 | -0.12 | -2 | -7.3* | -7 | 0.68 | 0.85
COc1ccc(NC(=O)c2cc(S(=O)(=O)N(Cc3ccccc3)c3ccccc3)ccc2Cl)cn1 | -0.03 | . | . | . | . | .
CC(=O)Nc1c(C)ccc(CNC(=O)COc2cc(C)ccc2C)c1C | 1.8 | . | . | . | . | .
Cc1ccc(C)n1-n1c(C)nc2scc(-c3cccs3)c2c1=O | -1.1 | . | -3.9* | . | -2 | -0.35
CCOC(=O)c1cnc2c(OC)cccc2c1Nc1ccc2c(c1)OCCO2 | -1.1 | . | . | . | . | .
CC(C)CCN(C(=O)Nc1ccccc1)C(C)c1cccs1 (stereo not given) | -0.93 | 10 | -4.8* | 2 | 0.52 | 0.075
COc1ccc(CCNc2nc(N3CCCCC3)nc(N3CCCCC3)n2)cc1OC | -0.34 | 1 | -6.7* | -19 | -1.2 | -0.13
COc1cc(C)ccc1OCCOCCOc1cc(C)c(C)cc1Br | -0.58 | . | . | . | . | .
C=CCn1c(SCc2ccc(C(=O)Nc3ccccc3)cc2)nnc1-c1ccccc1 | -0.86 | 11 | 0.85 | 0 | -0.08 | 0.18
S=C(NCc1ccccc1)NCc1ccc2c(c1)OCO2 | 0.02 | . | . | . | . | .
Cc1ccc(-c2nnn(CC(=O)N3CCCc4ccccc43)n2)cc1 | -1.4 | -25 | -4.7* | -16 | -1 | -7.8*
CCSC1=C(C#N)C(c2cccs2)C(C(=O)OC)=C(C)N1 (stereo not given) | -0.42 | -12 | -2.1 | -6 | -2.7 | -0.34
COC(=O)Nc1ccc(S(=O)(=O)N2c3ccccc3CCC2C)cc1 (stereo not given) | -0.81 | . | -7.2* | . | -3.2* | -0.086
COc1ccccc1CN(Cc1nc2ccccc2c(=O)[nH]1)C(=O)Nc1ccccc1C | -0.71 | -10 | -5.9* | -14 | -1.4 | 0.45
SMILES | SDO1 yeast rescue | Plk1 PBD FP | Cav3 T inh | PLK1 inh | PTK2B oligo ant | DAT uptake mod
O=C(Nc1nnc(-c2ccccc2Cl)o1)c1nc2ccccc2s1 | 1 | 11 | -4.5* | -23 | . | 0.42
Cc1ccc2c(c1)[nH]c1c(N3CCN(Cc4ccccc4)CC3)ncnc12 | -1 | 5 | -4.9* | 2 | -2.8 | 1.1
CCOC(=O)c1c(C)[nH]c(C(=O)C(C)Sc2ccc(Cl)cc2)c1C (stereo not given) | -1 | 2 | -5.8* | -6 | 0.71 | 0.66
O=C(NCc1ccccc1)C(c1ccccc1)N(Cc1ccc2c(c1)OCO2)C(=O)Cc1cccs1 (stereo not given) | -1.2 | -1 | -1.9* | -9 | -1.7 | -0.013
CCc1ccc2[nH]c(=O)c(CN(Cc3ccccc3)Cc3nnnn3Cc3ccco3)cc2c1 | -0.33 | -35 | -1.5 | -11 | 0.23 | 1.7
Cc1ccc(Cl)cc1NC(=S)NCc1cccn1C | -0.31 | . | . | . | . | .
COc1ccc(NC(=O)COC(=O)c2ccc(N3CCCC3=O)cc2)cc1OC | 0.41 | -14 | -12* | 22 | -0.4 | 0.2
O=C(CN1CCCCCC1)N/N=C/c1cccc(Cl)c1Cl | -0.72 | . | . | . | . | .
COc1ccc(C(=O)COC(=O)CCN2C(=O)C3C4CC(C(Br)C4Br)C3C2=O)cc1 (stereo not given) | -1 | -12 | 0.076 | -4 | -0.29 | -2.3*
COC(=O)/C(=C1/Oc2ccc(C)cc2S1)C(F)(F)F | -0.57 | . | . | . | . | .
Cc1ccccc1Cn1c(=N)n(CC(=O)c2ccco2)c2ccccc21 | -1 | 2 | -4.2* | -12 | 2.1 | 0.31
CC1(c2ccc(OC(F)F)cc2)NC(=O)N(/N=C/c2c(O)ccc3ccccc23)C1=O (stereo not given) | 0.01 | . | . | . | . | .
CCOC(=O)N1CCN(C(=O)c2ccc3c(=O)n(Cc4ccc(OC)cc4)c(=S)[nH]c3c2)CC1 | 0.2 | 5 | -4.1* | -8 | 1 | 0.7
O=C(NCc1ccco1)C(c1cccs1)N(Cc1ccccc1)C(=O)Cn1nnc2ccccc21 (stereo not given) | 1.2 | 30 | -3.2 | -6 | -3.3* | -0.69
O=C(NCc1ccco1)C(c1ccco1)N(CCc1ccccc1)C(=O)Cn1nnc2ccccc21 (stereo not given) | 0.56 | 17 | -6.2* | -9 | -0.27 | -0.031
CC1(C)c2[nH]c3ccccc3c2C[C@@H]2C(=O)N(Cc3ccccc3)C(=O)N21 | . | . | -0.81 | . | . | 0.49
O=[N+]([O-])c1ccc(N=NN(CCO)CCO)cc1 | 1.4 | . | . | . | . | .
COC(=O)C1=C(O)C(C(=O)OC)C(c2ccc(C)cc2)C(C#N)(C#N)C1c1ccc(C)cc1 (stereo not given) | -0.75 | 5 | -5.6* | -12 | -1.3 | -0.75
Cc1cccc(NC(=O)c2cc(Cl)nc3ccccc23)c1 | -1.2 | 7 | . | -7 | 0.17 | .
COc1ccccc1Nc1nc(N)nc(CN2CCN(c3ccccc3)CC2)n1 | -0.9 | 16 | -0.4 | -18 | -0.39 | 2.5*
COc1cccc(-n2nnnc2SCC(=O)Nc2nc3c(s2)CCCC3)c1 | -1.1 | 7 | -0.93 | -12 | -0.54 | 0.52
O=C(CCS(=O)(=O)c1ccc(Br)cc1)Nc1ccc(Br)cc1F | 0.95 | . | . | . | . | .
COc1ccc(NC(=O)Nc2cccc(C)n2)cc1 | -0.35 | . | -4.2* | . | . | 0.86
O=[N+]([O-])c1ccc2c(c1)C(N1CCOCC1)/C(=C/COc1ccc(Cl)cc1Cl)O2 (stereo not given) | -1.4 | -7 | -3.6* | -16 | 1.2 | -0.58
O=C(Nc1ccccc1)c1ccsc1 | 0.58 | . | . | . | . | .
